Results on 40 sequences are retold here after the supplement of paper PMC6555819.

The test system of this assay is VDR:RXRa (NR concentration 270 nM, RXRa partner concentration 90 nM). Nature of the assay: PBM binding z-score (relative to random genomic background probes); higher = stronger binding; sequences stand for … in GC…GCGATTGACAGCGTAGAATGAAGG
The method, then:
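Protein-binding microarray (Agilent 4x180K custom design, double-stranded 60-nt probes: 5' GC cap, 34-nt variable region, 24-nt constant primer region; full probe sequence given). Purified or IVT nuclear receptor:RXRα heterodimers (3:1 NR:RXRα, mostly 270:90 nM) or homodimers were incubated for 1 h in PBS with 2% milk and no ligand, then detected with Alexa488 antibodies. Fluorescence from o1-orientation probes (~5 replicates averaged) was converted to z-scores against 500 random hg19 background probes. Variable regions are seed direct-repeat (DR0–DR5) sites, all their single-nucleotide variants and half-site ablations.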
On to TCTAGTTGGTCACGGAGGTCAGACACGACGGGTA, for which the PBM binding z-score is 4.68.
On to ACTAGTTGGTCCGCTGAGGTCACACACAATTCGG, for which the PBM binding z-score was 3.75.
Then GCATATAGGTAATACAAGGTGAAAGTTCGATTGT, with 1.17; and GCTGTTAGGTCAGGTTGGTCAGCTAACGGGTACG, with 0.95.
Sequence CGTCCAAGGTCAAAGGTCGGTGAAGAGATGACGG showed a PBM binding z-score of 5.32.
TCATATAGATAAAAGGTGAAAGTCGGTGTGGTAA displayed a PBM binding z-score of 1.35.
The sequence CCCACTGGGCCAAGGTCATTGATCAGTCAAAGCA displayed a PBM binding z-score of 2.94.
Sequence CATCCAAGGTCAGAGAGGTCAGTGAATGCCGAGT displayed a PBM binding z-score of 7.55.
In the case of CCTGCTAGGTCATGGTCAGCTCATCTACAGTATG, the PBM binding z-score is 1.8.
CCGACTGGGTCATAAGGTTACCATAAGCCAGCCC: the PBM binding z-score stood at 2.81.
As to GGATCGAGGGCAAGTTGATAGCAGAGTTTGATGG, the PBM binding z-score was 0.959.
In the case of CAGCCTAGGTCAGGGCCAATATAGGAGGAACGTT, the PBM binding z-score was determined as 0.378.
TCATATAGGTAAATGCTAGGTGAAACTCCGATCT: the PBM binding z-score stood at 0.855.
For ACTATTAGTTGACTTAGGACAACCGATACGACGC the value was 0.499; for TCAAATAGGTAAATGCTAGGTGAAAGTCCGATCT, 0.866.
On to ATCGCTAGGTAAAAGTTCAGTGAATCCCGAGGAT, for which the PBM binding z-score came to 0.809.
Then CGTCAAAGTTGAAGGTAACGTAACAGAAAGCAGC, with -0.0741; and AATACAGGGTCATCGTCGGCCAGAGTACGCACAG, with 5.
In turn, ATATGTAGGTTATGGGTCATTCAGGTTGGTTCGC had a PBM binding z-score of 4.33.
The sequence AGAATGAGGTTAAGATCCGGGAAACAGAATACAT registered a PBM binding z-score of 1.05.
Then TCAAATAGGTAAAGGTGAAAGTCGAACGATATGA, with 1.17; and TCACGGAGGACACGAAAGGTCAGAGCTCGACATC, with 3.47.
As to GCTATTAGTTGACAGGGCAACCGAATGATTCTCG, the PBM binding z-score is -0.414.
Turning to AGAACGAGGGCACGCTGAGTTGGTAGCAGAGTAG, the PBM binding z-score came to 1.34.
Take TCTATTAGATGAAGGGCAACCGACGAGTCCGTTT: the PBM binding z-score came to 1.02.
Turning to ACTATTAGTTGACTTAGGCCAACCGATACGACGC, the PBM binding z-score is 0.432.
Take TAGCCTAGGTCACTGGGCCAGTATAGTACGCATC: the PBM binding z-score came to 1.45.
For AGAACGAGGGCATTGAGTTGATAGCACGGGTGGC the value was 5.24; for CCAGACAGGTGAGAAGGTAAATCAGCCTCGATTA, -0.13; for TTACCAAGATGAAGGTCGTTGATCCCTCTGTAGA, 0.991.
With CGTCAAAGTTCAACTAAGGTAACGCAAAGCACGC, the PBM binding z-score is 4.64.
For ACTATTAGTTGAGACGAGGGCATCCGATAGGTTG the value was 0.918; for TCTTGTAGGTCAAGCAGGTTAAGAAAGCCTGAGT, 5.16; for AGATTGAGGTTAAGATCAGGGAAACAGAATACAT, 1.42.
CCTACTGGGCCGAAAAGGTCATTGATGCCGATAA showed a PBM binding z-score of 4.48.
For CCAGACAGGTGAAAAGGTAACTCAGCCTCGATTA the value was 0.369; for ACTAGTTGATCAGCTGAGGTCACACACAATTCGG, 4.02; for ACTAGCAGGCCAAGTTTGGGTCACTCACACAAAG, 0.806.
Then GGAACAAGGGCAAGTTGATAGCAGAGTTTGATGG, with 0.829; and TTACCAAGGCGAGCTGAGGTCGTTGATCCAACTC, with 1.63.
